# Measurements as given in PubChem BioAssay (Tox21).
# Several values for one entry are separate records, joined by “and”; a condition that tells them apart may be missing. Equal entries are not always repeated. Inconclusive results are not listed. A call without a number means that no potency is given here. A structure can be active in one record and inactive in another. Activity calls are given as the source filed them. Unless noted, calls follow the shape of the dose curve; as a rule, active = well fitted curve in the direction sought with a large enough effect in the repeat runs; inconclusive = weak or mixed curves; inactive = no such curve, though single readings can be large; an effect the other way counts as inactive or inconclusive.
# How the values were obtained:
# [1] = target: Acetylcholinesterase (Homo sapiens) (UniProt P22303); test: Acetylcholinesterase (AChE) small molecule antagonists: enzyme-based qHTS assay (AID 1347397; calls by dose curve; also: nearly all actives have a fitted effect of over 55% in size); conditions: Potency: AChE enzyme activity inhibition
# How it was run: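 Compound or DMSO vehicle was pin-transferred onto recombinant human AChE (50 mU/mL as dispensed) and left 30 min at room temperature. Acetylthiocholine with DTNB then started the reaction, read colorimetrically 10 min later.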
# [2] = target: Acetylcholinesterase (Homo sapiens) (UniProt P22303); test: Acetylcholinesterase (AChE) small molecule antagonists: enzyme-based qHTS assay with human liver microsomes (AID 1347399; calls by dose curve; also: nearly all actives have a fitted effect of over 60% in size); conditions: Potency: qHTS inhibition
# How it was run: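 Recombinant human AChE (50 mU/mL in the enzyme mix) and human liver microsomes (0.25 mg/mL final) were preincubated with compound and NADPH (0.25 mg/mL final) for 30 min at 37 C. Acetylthiocholine/DTNB was then added; thiocholine was read colorimetrically after 10 min at room temperature.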
# [3] = target: Cytochrome P450 2D6 (Homo sapiens) (UniProt P10635); test: Cytochrome P450 Family 2 Subfamily D Member 6 (CYP2D6) small molecule antagonists: luciferase reporter qHTS assay (AID 1671196); also: nearly all actives have a fitted effect of over 50% in size; also: potency is read from the fitted curve at half-maximal effect
# How it was run: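 Room-temperature luminescent CYP2D6 activity assay: compound preincubated 10 min with enzyme–substrate mix, NADPH-initiated reaction 1 h, detection reagent 20 min before reading.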
# [4] = target: Cytochrome P450 2C19 (Homo sapiens) (UniProt P33261); test: Cytochrome P450 Family 2 Subfamily C Member 19 (CYP2C19) small molecule antagonists: luciferase reporter qHTS assay (AID 1671197); also: nearly all actives have a fitted effect of over 65% in size; also: potency is read from the fitted curve at half-maximal effect
# How it was run: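 First, compounds are pinned into enzyme-substrate mix and held 10 min at room temperature. Second, NADPH regeneration solution is added and plates incubate 1 h at 37C. Third, detection reagent is added and luminescence read after 20 min.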
# [5] = target: Cytochrome P450 2C9 (Homo sapiens) (UniProt P11712); test: Cytochrome P450 Family 2 Subfamily C Member 9 (CYP2C9) small molecule antagonists: luciferase reporter qHTS assay (AID 1671198); also: nearly all actives have a fitted effect of over 50% in size; also: potency is read from the fitted curve at half-maximal effect
# How it was run: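 CYP2C9 activity was measured with a P450-Glo proluciferin substrate. Enzyme–substrate mix was held with compound for 10 min at room temperature, then NADPH regeneration solution was added for 1 h at 37C. Luciferin product was read as luminescence.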
# [6] = target: Cytochrome P450 1A2 (Homo sapiens) (UniProt P05177); test: Cytochrome P450 Family 1 Subfamily A Member 2 (CYP1A2) small molecule antagonists: luciferase reporter qHTS assay (AID 1671199); also: nearly all actives have a fitted effect of over 50% in size; also: potency is read from the fitted curve at half-maximal effect
# How it was run: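 Room-temperature CYP1A2 reaction with proluciferin substrate: compounds added from DMSO, 10 min preincubation, NADPH regeneration for 1 h. Luciferin detection reagent then added; luminescence recorded as RLU.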
# [7] = target: Voltage-gated inwardly rectifying potassium channel KCNH2 (Homo sapiens) (UniProt Q12809); test: Human Ether-a-go-go-Related Gene (hERG) channel small molecule antagonists: fluorescence cell-based qHTS assay (AID 1671200); also: nearly all actives have a fitted effect of over 50% in size; also: potency is read from the fitted curve at half-maximal effect
# How it was run: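 In this thallium-flux screen, overnight-cultured U2OS cells bearing the channel are dye-loaded in darkness for an hour, rested 10 min at room temperature, and then monitored kinetically at 480/540 nm for two minutes post-stimulus.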
# [8] = target: Cytochrome P450 3A4 (Homo sapiens) (UniProt P08684); test: Cytochrome P450 Family 3 Subfamily A Member 4 (CYP3A4) small molecule antagonists: luciferase reporter qHTS assay (AID 1671201); also: nearly all actives have a fitted effect of over 50% in size; also: potency is read from the fitted curve at half-maximal effect
# How it was run: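 CYP3A4 activity was followed with a P450-Glo proluciferin substrate. Test compounds in DMSO were preincubated 10 min; NADPH regeneration then ran 1 h, and light output was read 20 min after detection reagent.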
# [9] = target: Acetylcholinesterase (Homo sapiens) (UniProt P22303); test: Acetylcholinesterase (AChE) small molecule antagonists: fluorescence cell-based qHTS assay (AID 1347398; calls by dose curve; also: nearly all actives have a fitted effect of over 50% in size); conditions: Potency: AChE activity
# How it was run: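 Using neuroblastoma SH-SY5Y cells as the enzyme source, test chemicals are preincubated 30 min at 37 C; AChE-driven acetylthiocholine cleavage is then quantified by thiocholine-dependent Thiolite Green fluorescence after 40 min at room temperature.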
# Sequence of Cytochrome P450 3A4 (Homo sapiens) (P08684 whole entry, looked up): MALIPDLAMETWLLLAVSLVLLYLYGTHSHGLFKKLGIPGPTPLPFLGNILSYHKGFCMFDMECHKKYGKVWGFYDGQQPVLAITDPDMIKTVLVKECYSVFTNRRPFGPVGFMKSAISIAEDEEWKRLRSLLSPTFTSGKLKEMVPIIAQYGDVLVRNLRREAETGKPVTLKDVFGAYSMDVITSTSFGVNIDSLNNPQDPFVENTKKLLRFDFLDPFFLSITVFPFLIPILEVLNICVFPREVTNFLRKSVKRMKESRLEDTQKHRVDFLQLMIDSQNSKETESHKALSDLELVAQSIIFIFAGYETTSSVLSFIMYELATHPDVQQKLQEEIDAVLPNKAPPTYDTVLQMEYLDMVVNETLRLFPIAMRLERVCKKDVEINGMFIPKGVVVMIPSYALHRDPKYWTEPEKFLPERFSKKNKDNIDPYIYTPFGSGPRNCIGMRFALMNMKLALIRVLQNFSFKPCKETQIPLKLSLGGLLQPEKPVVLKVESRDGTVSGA
# Sequence of Voltage-gated inwardly rectifying potassium channel KCNH2 (Homo sapiens) (Q12809 whole entry, looked up): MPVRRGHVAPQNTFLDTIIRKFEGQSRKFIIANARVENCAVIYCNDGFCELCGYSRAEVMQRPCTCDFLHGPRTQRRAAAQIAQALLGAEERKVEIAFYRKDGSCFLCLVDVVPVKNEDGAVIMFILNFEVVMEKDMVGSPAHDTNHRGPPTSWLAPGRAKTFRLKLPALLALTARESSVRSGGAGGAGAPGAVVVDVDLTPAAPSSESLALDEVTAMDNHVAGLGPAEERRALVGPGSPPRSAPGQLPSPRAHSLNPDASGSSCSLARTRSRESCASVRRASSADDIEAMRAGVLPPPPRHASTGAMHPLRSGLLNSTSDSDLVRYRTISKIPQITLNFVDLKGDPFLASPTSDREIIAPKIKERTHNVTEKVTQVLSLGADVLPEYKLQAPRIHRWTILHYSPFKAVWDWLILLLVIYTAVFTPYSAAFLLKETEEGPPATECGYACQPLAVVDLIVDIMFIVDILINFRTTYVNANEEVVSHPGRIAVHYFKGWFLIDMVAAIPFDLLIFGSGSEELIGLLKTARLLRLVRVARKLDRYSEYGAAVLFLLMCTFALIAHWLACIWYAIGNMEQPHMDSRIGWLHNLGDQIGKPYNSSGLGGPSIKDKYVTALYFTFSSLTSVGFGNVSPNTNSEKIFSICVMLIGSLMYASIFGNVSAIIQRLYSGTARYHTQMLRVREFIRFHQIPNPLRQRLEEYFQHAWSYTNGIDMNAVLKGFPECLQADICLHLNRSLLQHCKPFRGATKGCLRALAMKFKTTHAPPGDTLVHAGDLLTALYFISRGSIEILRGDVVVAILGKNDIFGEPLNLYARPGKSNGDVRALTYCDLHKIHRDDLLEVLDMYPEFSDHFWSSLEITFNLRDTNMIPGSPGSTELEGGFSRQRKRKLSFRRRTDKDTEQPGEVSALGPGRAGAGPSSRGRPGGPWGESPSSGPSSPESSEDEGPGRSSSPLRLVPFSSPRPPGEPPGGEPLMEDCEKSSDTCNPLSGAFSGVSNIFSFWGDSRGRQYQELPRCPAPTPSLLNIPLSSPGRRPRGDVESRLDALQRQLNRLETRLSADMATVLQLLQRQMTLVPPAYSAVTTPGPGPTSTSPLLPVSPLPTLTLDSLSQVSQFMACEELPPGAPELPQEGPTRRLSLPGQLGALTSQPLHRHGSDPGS
# Sequence of Cytochrome P450 2C9 (Homo sapiens) (P11712 whole entry, looked up): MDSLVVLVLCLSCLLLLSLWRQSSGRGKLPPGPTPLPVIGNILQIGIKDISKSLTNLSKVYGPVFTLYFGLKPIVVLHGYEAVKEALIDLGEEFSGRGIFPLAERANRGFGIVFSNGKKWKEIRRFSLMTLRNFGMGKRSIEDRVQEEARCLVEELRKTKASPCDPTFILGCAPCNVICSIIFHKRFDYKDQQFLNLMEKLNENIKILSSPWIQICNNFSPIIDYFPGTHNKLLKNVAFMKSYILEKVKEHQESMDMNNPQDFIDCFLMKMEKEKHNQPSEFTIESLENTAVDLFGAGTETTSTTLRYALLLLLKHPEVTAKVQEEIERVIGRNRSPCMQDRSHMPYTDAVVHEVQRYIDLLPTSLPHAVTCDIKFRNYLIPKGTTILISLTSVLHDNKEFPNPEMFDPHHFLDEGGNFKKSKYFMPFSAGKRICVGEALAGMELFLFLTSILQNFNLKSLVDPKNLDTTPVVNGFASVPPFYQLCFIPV
# Sequence of Acetylcholinesterase (Homo sapiens) (P22303 whole entry, looked up): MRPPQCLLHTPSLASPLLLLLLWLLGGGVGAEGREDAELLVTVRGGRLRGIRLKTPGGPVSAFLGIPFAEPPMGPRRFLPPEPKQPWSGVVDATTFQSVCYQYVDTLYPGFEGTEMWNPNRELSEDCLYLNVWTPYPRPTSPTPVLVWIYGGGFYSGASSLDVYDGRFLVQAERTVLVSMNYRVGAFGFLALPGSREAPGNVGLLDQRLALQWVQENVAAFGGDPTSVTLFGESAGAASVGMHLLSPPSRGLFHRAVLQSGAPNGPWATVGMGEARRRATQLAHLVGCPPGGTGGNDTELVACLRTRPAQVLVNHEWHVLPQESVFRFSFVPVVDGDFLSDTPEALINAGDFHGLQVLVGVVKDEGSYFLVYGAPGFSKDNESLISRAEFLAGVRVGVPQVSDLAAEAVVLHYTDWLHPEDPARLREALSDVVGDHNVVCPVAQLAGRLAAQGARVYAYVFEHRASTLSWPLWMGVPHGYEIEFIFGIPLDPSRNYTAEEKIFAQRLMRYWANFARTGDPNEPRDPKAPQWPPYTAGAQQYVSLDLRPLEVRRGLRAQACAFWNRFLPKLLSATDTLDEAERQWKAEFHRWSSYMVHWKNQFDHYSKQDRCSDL
# Sequence of Cytochrome P450 2C19 (Homo sapiens) (P33261 whole entry, looked up): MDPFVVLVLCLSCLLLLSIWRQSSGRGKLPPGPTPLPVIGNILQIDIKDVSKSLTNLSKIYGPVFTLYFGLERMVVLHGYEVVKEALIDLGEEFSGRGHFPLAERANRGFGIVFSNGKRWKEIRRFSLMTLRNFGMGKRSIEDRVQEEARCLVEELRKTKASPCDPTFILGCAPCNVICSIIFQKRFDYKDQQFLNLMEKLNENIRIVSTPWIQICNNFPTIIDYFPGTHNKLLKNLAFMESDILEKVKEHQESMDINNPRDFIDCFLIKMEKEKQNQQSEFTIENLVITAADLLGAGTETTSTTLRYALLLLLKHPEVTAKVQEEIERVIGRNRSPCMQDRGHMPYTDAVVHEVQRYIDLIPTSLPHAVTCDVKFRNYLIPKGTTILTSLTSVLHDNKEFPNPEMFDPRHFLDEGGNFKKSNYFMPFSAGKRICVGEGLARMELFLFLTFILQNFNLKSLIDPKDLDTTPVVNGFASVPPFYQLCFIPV
# Sequence of Cytochrome P450 1A2 (Homo sapiens) (P05177 whole entry, looked up): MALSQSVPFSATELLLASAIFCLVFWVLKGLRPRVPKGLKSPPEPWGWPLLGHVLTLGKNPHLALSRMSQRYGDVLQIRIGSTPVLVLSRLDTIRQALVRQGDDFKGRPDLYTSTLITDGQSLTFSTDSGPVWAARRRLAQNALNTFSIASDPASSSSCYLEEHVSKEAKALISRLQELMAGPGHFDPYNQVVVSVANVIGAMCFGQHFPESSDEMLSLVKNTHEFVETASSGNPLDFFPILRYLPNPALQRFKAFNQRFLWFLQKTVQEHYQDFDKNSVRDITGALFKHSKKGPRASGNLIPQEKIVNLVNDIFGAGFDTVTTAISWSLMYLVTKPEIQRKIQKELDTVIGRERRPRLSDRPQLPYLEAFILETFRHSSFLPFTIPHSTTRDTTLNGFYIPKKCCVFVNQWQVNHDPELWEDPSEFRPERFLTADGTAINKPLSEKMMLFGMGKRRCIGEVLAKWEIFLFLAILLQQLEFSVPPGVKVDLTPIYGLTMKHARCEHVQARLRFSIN
# Sequence of Cytochrome P450 2D6 (Homo sapiens) (P10635 whole entry, looked up): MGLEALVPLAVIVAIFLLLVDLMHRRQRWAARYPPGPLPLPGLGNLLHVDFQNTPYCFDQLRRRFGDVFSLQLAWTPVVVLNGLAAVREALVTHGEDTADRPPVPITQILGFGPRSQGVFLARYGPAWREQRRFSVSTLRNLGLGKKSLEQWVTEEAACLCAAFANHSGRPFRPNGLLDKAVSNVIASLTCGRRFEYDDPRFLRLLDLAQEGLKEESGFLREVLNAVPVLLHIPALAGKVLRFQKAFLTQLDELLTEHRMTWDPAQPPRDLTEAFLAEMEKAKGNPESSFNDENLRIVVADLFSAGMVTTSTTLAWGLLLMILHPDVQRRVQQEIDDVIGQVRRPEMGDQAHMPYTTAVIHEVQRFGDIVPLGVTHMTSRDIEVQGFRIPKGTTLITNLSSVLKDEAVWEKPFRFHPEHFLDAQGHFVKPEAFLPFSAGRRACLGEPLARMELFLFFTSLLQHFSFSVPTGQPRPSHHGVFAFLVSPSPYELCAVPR
SMILES,Potency [1],Potency [2],Potency [3],Potency [4],Potency [5],Potency [6],Potency [7],Potency [8],Potency [9]
O=C1C2(Cl)C3(Cl)C4(Cl)C(Cl)(Cl)C5(Cl)C3(Cl)C1(Cl)C5(Cl)C24Cl (stereo not drawn),inactive,inactive,inactive,622 nM (active) and 961 nM (active),5.55 µM (active) and 6.06 µM (active),inactive,12.1 µM (active) and 14.8 µM (active),2.78 µM (active) and 3.41 µM (active),
O=c1c2ccccc2c(=O)c2c1cc(Cl)c1[nH]c3c([nH]c12)c(Cl)cc1c(=O)c2ccccc2c(=O)c13,inactive,inactive,inactive,inactive,,,inactive,inactive,
ClC(Cl)C(Cl)(Cl)Cl,inactive,inactive,inactive,,inactive,31.1 µM (active),inactive,inactive,
O=C(N[C@@H]1N=C(c2ccccc2F)c2cccc3c2N(CC3)C1=O)c1cc2ccccc2[nH]1,inactive,inactive,inactive,,4.9 µM (active),inactive,12 µM (active),,
COc1ccc2c3c1O[C@H]1[C@H](O)CC[C@H]4[C@@H](C2)N(C)CC[C@@]341,inactive,inactive,inactive,inactive,,inactive,inactive,,
Oc1cccc(Cl)c1Cl,inactive,inactive,56.6 µM (active),,inactive,35.7 µM (active),inactive,inactive,
N#CSCc1ccccc1,inactive,inactive,45 µM (active),71.3 µM (active),,80 µM (active),inactive,,
CCN(CC)C(=S)S,inactive,inactive,inactive,71.6 µM (active) and 50 µM (active) and inactive,62.9 µM (active) and 31.7 µM (active),40.3 µM (active),inactive,,
[O]=[Cr][O][Cr]=[O],inactive,inactive,2.58 µM (active),,inactive,,inactive,inactive,
N#Cc1ccc(N(CC(N)=O)CC(F)(F)F)cc1C(F)(F)F,inactive,inactive,31.7 µM (active),79.6 µM (active),35.6 µM (active),39.9 µM (active),inactive,,
Oc1cc(Cl)c(Cl)c(Cl)c1Cl,inactive,inactive,,,,27.6 µM (active),inactive,inactive,inactive
O=C(O)[C@H](O)[C@@H](O)C(=O)O,inactive,,,,,,inactive,,inactive
CC[N+]1(CC)CCC(OC(=O)C(O)(c2ccccc2)c2ccccc2)C1 (stereo not drawn),inactive,inactive,8.71 µM (active),inactive,inactive,,inactive,,
Clc1ccc(C(Cl)(Cl)Cl)cc1Cl,inactive,inactive,inactive,,inactive,,inactive,,
CC(C)c1c(CN(C)C(C)Cc2ccccc2)n(C)n(-c2ccccc2)c1=O (stereo not drawn),inactive,inactive,,6.92 µM (active),4.36 µM (active),,inactive,1.74 µM (active),
Cc1ccc([N+](=O)[O-])[c]2c1[O][Hg]2,,inactive,0.871 µM (active),,0.871 µM (active),3.23 µM (active),6.01 µM (active),7.76 µM (active),inactive
O=[N+]([O-])c1ccc(Cl)c(Cl)c1Cl,,inactive,inactive,55.6 µM (active),inactive,8.8 µM (active),inactive,inactive,inactive
CN/C(=N\[N+](=O)[O-])NCc1cnc(Cl)s1,,inactive,inactive,,inactive,inactive,inactive,inactive,inactive
Nc1nc(N)c(N)c(N)n1,,inactive,inactive,,inactive,35.7 µM (active),inactive,inactive,inactive
Clc1ccc(C(c2ccc(Cl)cc2)C(Cl)Cl)cc1,,inactive,64.3 µM (active),181 nM (active) and 113 nM (active),5.11 µM (active) and 6.33 µM (active),6.43 µM (active) and 8.94 µM (active),24.9 µM (active) and 19.5 µM (active),inactive,inactive
ClC1=C(Cl)[C@]2(Cl)[C@@H]3[C@H]4C[C@H]([C@@H]5O[C@H]45)[C@@H]3[C@@]1(Cl)C2(Cl)Cl,,inactive,inactive,63.3 µM (active),,,inactive,,inactive
O=C(N[C@H]1N=C(c2ccccc2F)c2cccc3c2N(CC3)C1=O)c1cc2ccccc2[nH]1,,inactive,inactive,inactive,7.76 µM (active),inactive,7.56 µM (active),inactive,inactive
CCC[CH2][Sn]([CH2]CCC)([O]C(C)=O)[O]C(C)=O,inactive,inactive,,,inactive,inactive,inactive,inactive,
